Screening results (PubChem BioAssay)
Hits are enriched below; roughly 11% of the tested compounds scored in any of these assays.
USP28 inh = human USP28 deubiquitinase inhibition. Q96RU2. purified USP28, Ub-rhodamine cleavage fluorescence, 30 min. inhibition, % at 25 µM. 3% of 47,000 active
USP17 block = blocks human USP17 ubiquitin-rhodamine cleavage. inhibition, % at 50 µM. purified USP17, Ub-rhodamine cleavage fluorescence, 3 h. AID 1645855. 6.5% of 47,000 active. A8MUK1
OTUD3 inh = inhibitors of human OTUD3 deubiquitinase | Q5T2D3 | purified OTUD3, Ub-rhodamine fluorescence, 2 h | inhibition, % at 25 µM | 0.7% of 47,000 active | AID 1645858
USP30 block = inhibitors of human USP30 deubiquitinase; Q70CQ3; purified USP30, Ub-rhodamine cleavage fluorescence; inhibition, % at 25 µM; 5.3% of 47,000 active; AID 1645860
Numbers without * were called inactive. No stated cut-off is given here; in the data, active means inhibition above about 30%; inactive means the rest.

Results for Cc1nc(C2CN(CCc3ccccn3)CCO2)n[nH]1 (configuration not stated) ?
USP28 inh: 0; USP17 block: 3; OTUD3 inh: 4; USP30 block: 1

What do the screens show for `Cc1cc(OCC(=O)Nc2ccccc2F)nc(N2CCCC(C)C2)n1` (configuration not stated)?
USP28 inh: 7; USP17 block: 18; OTUD3 inh: 7; USP30 block: 47*

How did COCCCn1c(C(=O)N2CCCCC2)cc2c(=O)n3ccccc3nc21 do in these assays?
USP28 inh: -14; USP17 block: -6; OTUD3 inh: -6; USP30 block: -8

Results for O=C(c1c2c(-c3ccccc3)ncnc2n2ccccc12)N1CCOCC1 ?
USP28 inh: -153; USP17 block: -192; OTUD3 inh: -183; USP30 block: inactive

Results for NC(=O)CSc1nnc2ccc(-c3ccc4c(c3)OCO4)nn12 ?
USP28 inh: 0; USP17 block: 4; OTUD3 inh: 3; USP30 block: 2

Results for Cc1cccc(C(=O)OCC(=O)Nc2ccc3[nH]c(=O)[nH]c3c2)c1 ?
USP28 inh: 48*; USP17 block: 57*; OTUD3 inh: 32*; USP30 block: 77*

Results for COc1ccc(-c2cc(-c3nnc(CSc4nnc(C)n4-c4ccccc4)o3)c3ccccc3n2)cc1OC ?
USP28 inh: -1; USP17 block: 36*; OTUD3 inh: 0; USP30 block: -7

Results for Cc1ccc(-c2nc3nc(C)cc(N4CCC(C)CC4)n3n2)cc1 ?
USP17 block: 56*; OTUD3 inh: 1

What do the screens show for `O=C1N(Cc2ccc(F)cc2)CCN1c1ccc2c(c1)CCC2`?
USP28 inh: 52*; USP17 block: 27; OTUD3 inh: 27; USP30 block: 31*

What do the screens show for `Cn1cnnc1-c1cccc(NC(=O)Nc2cccc3ccccc23)c1`?
USP28 inh: 24; USP17 block: 42*; OTUD3 inh: -4; USP30 block: 28

How did CCCc1cc(=O)oc2cc(C)cc(OCc3cc([N+](=O)[O-])ccc3OC)c12 do in these assays?
USP28 inh: -1; USP17 block: 3; OTUD3 inh: 7; USP30 block: 0

Results for Cc1ccc(-c2n[nH]c3c2C(c2ccccc2F)N(c2ccccc2)C3=O)cc1 (configuration not stated) ?
USP28 inh: 3; USP17 block: 69*; OTUD3 inh: 0; USP30 block: 55*

Results for CCOC(=O)c1ccc(NC(=O)Cn2c(=O)n(-c3ccc(CC(=O)NCc4ccco4)cc3)c(=O)c3ccccc32)cc1 ?
USP28 inh: 14; USP17 block: 21; OTUD3 inh: 15; USP30 block: 7

What do the screens show for `O=C(Cc1ccccc1O)N1CCc2nc3ccccc3c(=O)n2CC1`?
USP28 inh: -16; USP17 block: -10; OTUD3 inh: 0; USP30 block: -11

What do the screens show for `O=C(NCC(c1cccnc1)N1CCc2ccccc2C1)c1ccc(F)cc1` (configuration not stated)?
USP28 inh: -8; USP17 block: -7; OTUD3 inh: -11; USP30 block: -43

How did CCC(C(=O)Nc1ncc2c(n1)CC(c1ccc(Cl)cc1)CC2=O)c1ccccc1 (configuration not stated) do in these assays?
USP28 inh: 4; USP17 block: -4; OTUD3 inh: -14; USP30 block: 0

How did Cc1cc(C)c2sc(N(CCCn3ccnc3)C(=O)Cc3ccccc3)nc2c1 do in these assays?
USP28 inh: 40*; OTUD3 inh: 35*; USP30 block: 92*

Results for CC(C)C(NS(=O)(=O)c1ccc2c(c1)OCCO2)C(=O)Nc1cccc(F)c1 (configuration not stated) ?
USP28 inh: 27; USP17 block: 44*; OTUD3 inh: 15; USP30 block: 39*

How did Cc1ccc([C@H]2C[C@@H](O)[C@@H](O)[C@@H]2NC(=O)c2ccccc2)cc1 do in these assays?
USP28 inh: 4; USP17 block: 23; OTUD3 inh: 5; USP30 block: 37*

How did COc1ccc2[nH]c3c(c2c1)CCN1C(=O)N(c2ccccc2C(=O)NCc2ccc4c(c2)OCO4)C(=O)[C@]31C do in these assays?
USP28 inh: 8; USP17 block: 29; OTUD3 inh: 2; USP30 block: 2

Results for Cc1ccc2nc(CCNC(=O)c3[nH]nc4c3CCc3ccccc3-4)[nH]c2c1 ?
USP28 inh: 5; USP17 block: 25; OTUD3 inh: 0; USP30 block: 15

What do the screens show for `CC(=O)NC(Cc1ccccc1F)C(=O)NC1CCN(c2nc(C)cc(C)c2C#N)CC1` (configuration not stated)?
USP28 inh: -12; USP17 block: -4; OTUD3 inh: -6; USP30 block: -77
